Records with an inconclusive call do not appear. Activity calls are given as the source filed them. Unless noted, the call rests on the fitted dose curve; in most records, active means well fitted curve in the direction sought with a large enough effect; inconclusive means small, poorly fitted or top-dose-only effect, or another doubt; inactive means no such curve, though single readings can be large; an effect the other way counts as inactive or inconclusive.
Legend:
[1] = molecular target: Lysosomal acid glucosylceramidase (Homo sapiens) (UniProt P04062); assay: Glucocerebrosidase-p2 (AID 348; in the data active means potency below about 10 µM; further: potency means the concentration at half of the fitted maximal effect); details: purified GBA, blue fluorogenic substrate, 40 min
Lysosomal acid glucosylceramidase (Homo sapiens), sequence (P04062 whole entry, looked up): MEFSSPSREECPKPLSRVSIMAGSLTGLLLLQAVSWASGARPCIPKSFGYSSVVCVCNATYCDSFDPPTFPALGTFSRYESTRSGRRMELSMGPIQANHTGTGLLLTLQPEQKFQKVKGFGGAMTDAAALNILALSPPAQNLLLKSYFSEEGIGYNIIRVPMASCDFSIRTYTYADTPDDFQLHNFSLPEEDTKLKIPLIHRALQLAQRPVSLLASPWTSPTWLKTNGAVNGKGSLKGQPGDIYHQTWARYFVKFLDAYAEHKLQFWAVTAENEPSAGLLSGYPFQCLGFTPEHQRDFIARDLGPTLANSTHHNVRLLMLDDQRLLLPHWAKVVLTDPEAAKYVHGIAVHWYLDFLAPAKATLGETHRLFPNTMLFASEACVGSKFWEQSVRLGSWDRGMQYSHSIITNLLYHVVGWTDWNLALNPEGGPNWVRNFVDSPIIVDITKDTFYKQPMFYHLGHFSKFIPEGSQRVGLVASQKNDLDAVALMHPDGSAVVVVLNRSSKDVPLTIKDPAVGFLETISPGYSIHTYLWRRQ
In short: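 Compounds titrated from 0.6 nM upwards against 0.2 nM enzyme in pH 5.9 citric acid/KH2PO4, taurocholate, tween-20; blue fluorogenic substrate 80 uM, 40 min room temperature, stopped and read Ex 365/Em 440 for AC50.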

[2] = AP1 Signaling Pathway (AID 357; active means well fitted curve in either direction with a large enough effect, not every such curve was filed as active;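 further: ME-180 reporter cells stimulated with EGF at its EC50 level; on the % scale 0 is the no-effect control and ±100 the full control effect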); details: ME-180 AP-1-bla reporter, EGF-induced, beta-lactamase ratio, 5 h; at 7.69 µM (top of the series) unless noted
In short: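 First, ME-180 AP-1-bla cells were cultured overnight at 37 °C in low-serum Opti-MEM. Next, titrated compounds with EC50 EGF were incubated 5 hours. Finally, CCF4 was added for 2.5 hours and the 460/530 nm ratio recorded.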

[3] = NFAT Signaling Pathway (AID 444; active means well fitted curve in either direction with a large enough effect, not every such curve was filed as active;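 further: carbachol stimulus at about its EC50 of 1 µM final; on the % scale 0 is the no-effect control and ±100 the full control effect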); details: Jurkat NFAT-bla M1, carbachol, beta-lactamase ratio, 5 h; at 7.69 µM (top of the series) unless noted
In short: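 Jurkat cells with NFAT-driven β-lactamase reporter and co-expressed M1 receptor, stimulated with carbachol (final 1 uM, ~EC50), compound titration, 5 h at 37 °C. CCF4 loaded 1 h at RT; 460/530 nm ratio gave %activity and AC50.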

[4] = Stat Signaling Pathway (AID 446; active means well fitted curve in either direction with a large enough effect, not every such curve was filed as active;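 further: ME-180 cervical cancer cells given 40 pM IL-6 alongside compound; SIE-controlled beta-lactamase reporter measured as 460/530 nm FRET emission ratio; on the % scale 0 is the no-effect control and ±100 the full control effect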); details: ME-180 SIE beta-lactamase reporter, IL-6 stimulated, 5 h; at 7.69 µM (top of the series) unless noted
In short: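 ME-180 cells carrying a SIE-driven beta-lactamase reporter are stimulated with 40 pM IL-6 for 5 h at 37C in the presence of compound. The 460/530 nm FRET substrate ratio is read after 2.5 h at RT. Data are normalised to 300 pM IL-6 and to 125 nM JAK inhibitor controls.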

[5] = molecular target: Glucocorticoid receptor (Homo sapiens) (UniProt P04150); assay: GR-GFP Redistribution (AID 450;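 active means compounds whose dose series gives a full or clear partial fitted curve of increased nuclear translocation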; further: potency means the concentration at half of the fitted maximal effect); details: U2OS GR-GFP nuclear translocation, laser cytometry, 2 h
Glucocorticoid receptor (Homo sapiens), sequence (P04150 whole entry, looked up, the tested form may be a part): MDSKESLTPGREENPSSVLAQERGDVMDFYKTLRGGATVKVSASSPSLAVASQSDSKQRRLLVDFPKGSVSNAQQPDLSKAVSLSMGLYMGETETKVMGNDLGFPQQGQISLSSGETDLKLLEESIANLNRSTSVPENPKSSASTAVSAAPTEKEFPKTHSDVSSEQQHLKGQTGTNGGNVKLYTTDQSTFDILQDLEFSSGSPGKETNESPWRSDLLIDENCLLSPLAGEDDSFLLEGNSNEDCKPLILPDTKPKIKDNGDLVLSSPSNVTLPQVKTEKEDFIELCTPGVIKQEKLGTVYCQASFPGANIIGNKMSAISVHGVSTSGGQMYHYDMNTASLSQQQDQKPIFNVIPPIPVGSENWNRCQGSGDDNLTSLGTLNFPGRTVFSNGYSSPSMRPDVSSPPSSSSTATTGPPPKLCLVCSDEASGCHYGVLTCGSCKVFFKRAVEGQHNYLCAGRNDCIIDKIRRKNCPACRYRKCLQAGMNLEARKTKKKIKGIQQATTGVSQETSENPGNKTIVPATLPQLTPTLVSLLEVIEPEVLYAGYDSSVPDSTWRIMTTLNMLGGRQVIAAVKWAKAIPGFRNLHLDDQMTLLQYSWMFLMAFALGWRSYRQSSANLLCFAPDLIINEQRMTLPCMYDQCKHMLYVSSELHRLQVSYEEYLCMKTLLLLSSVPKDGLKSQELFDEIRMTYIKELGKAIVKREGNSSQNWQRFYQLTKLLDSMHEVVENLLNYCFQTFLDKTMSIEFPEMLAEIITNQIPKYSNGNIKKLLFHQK

[6] = molecular target: Glucocorticoid receptor (Homo sapiens) (UniProt P04150); assay: GR-EFC Redistribution (AID 451; calls by dose curve; further: potency means the concentration at half of the fitted maximal effect); details: CHO-K1 GR-EFC translocation, beta-gal luminescence, 2 h
In short: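 CHO-K1 cells expressing nuclear EA and GR-ED fragments of b-gal; compounds titrated up to 46 uM final, 2 h at 37 C. GR nuclear translocation read as complemented b-gal luminescence after 1 h RT detection.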

[7] = molecular target: Cytochrome P450 3A4 (Homo sapiens) (UniProt P08684); assay: qHTS Assay for Inhibitors and Substrates of Cytochrome P450 3A4 (AID 884); details: recombinant CYP3A4, Luciferin-PPXE luminescence; series mostly up to 57.1 µM; further: potency means the concentration at half of the fitted maximal effect; nearly all actives have a fitted effect of over 50% in size
Cytochrome P450 3A4 (Homo sapiens), sequence (P08684 whole entry, looked up): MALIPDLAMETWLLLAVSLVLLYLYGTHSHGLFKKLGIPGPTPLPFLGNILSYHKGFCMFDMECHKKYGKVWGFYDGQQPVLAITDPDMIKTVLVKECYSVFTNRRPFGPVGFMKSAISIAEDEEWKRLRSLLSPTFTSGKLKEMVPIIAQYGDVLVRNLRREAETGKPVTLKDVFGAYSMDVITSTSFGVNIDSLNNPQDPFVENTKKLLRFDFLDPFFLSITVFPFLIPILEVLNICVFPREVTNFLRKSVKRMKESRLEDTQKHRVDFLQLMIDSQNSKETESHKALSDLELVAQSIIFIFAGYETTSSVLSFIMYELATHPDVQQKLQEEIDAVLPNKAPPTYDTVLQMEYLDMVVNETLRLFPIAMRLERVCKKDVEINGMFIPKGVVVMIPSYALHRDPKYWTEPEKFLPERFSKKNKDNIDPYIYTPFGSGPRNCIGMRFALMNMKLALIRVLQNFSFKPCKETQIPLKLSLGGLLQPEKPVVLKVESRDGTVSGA
In short: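 20 nM human CYP3A4 with 25 uM Luciferin-PPXE (at KM) in 200 mM KPO4, preincubated 10 min with compound; NADPH regeneration started a 60 min RT reaction. Luciferin detected by luminescence, normalized to 57 uM ketoconazole as full inhibition.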

[8] = molecular target: Cytochrome P450 3A4 (Homo sapiens) (UniProt P08684); assay: qHTS Assay for Activators of Cytochrome P450 3A4 (AID 885); details: recombinant CYP3A4, Luciferin-PPXE luminescence, 60 min; series mostly up to 57.1 µM; further: nearly all actives have a fitted effect of over 65% in size
In short: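 Human CYP3A4 (20 nM) with Luciferin-PPXE at 25 uM (its KM) in 200 mM KPO4; 10 min compound preincubation, then NADPH regeneration and 60 min reaction at RT. Luciferin read by luminescence; normalized to 57 uM ketoconazole full inhibition.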

[9] = molecular target: Cytochrome P450 2C19 (Homo sapiens) (UniProt P33261); assay: qHTS Assay for Inhibitors and Substrates of Cytochrome P450 2C19 (AID 899); details: recombinant CYP2C19, luciferin-H EGE luminescence; series mostly up to 57.1 µM; further: potency means the concentration at half of the fitted maximal effect; nearly all actives have a fitted effect of over 60% in size
Cytochrome P450 2C19 (Homo sapiens), sequence (P33261 whole entry, looked up): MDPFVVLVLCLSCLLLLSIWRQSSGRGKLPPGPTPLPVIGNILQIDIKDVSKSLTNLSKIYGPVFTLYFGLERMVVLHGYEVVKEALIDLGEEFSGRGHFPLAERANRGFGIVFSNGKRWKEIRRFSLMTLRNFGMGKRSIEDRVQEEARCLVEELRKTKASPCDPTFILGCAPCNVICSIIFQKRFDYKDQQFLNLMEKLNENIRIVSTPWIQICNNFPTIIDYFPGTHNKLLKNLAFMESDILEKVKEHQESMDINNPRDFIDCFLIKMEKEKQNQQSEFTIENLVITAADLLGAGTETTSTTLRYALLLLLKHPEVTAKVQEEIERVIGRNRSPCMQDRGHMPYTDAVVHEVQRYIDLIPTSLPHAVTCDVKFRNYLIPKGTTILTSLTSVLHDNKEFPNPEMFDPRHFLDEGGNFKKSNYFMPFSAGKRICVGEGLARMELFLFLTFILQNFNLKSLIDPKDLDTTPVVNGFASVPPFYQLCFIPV
In short: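 5 nM human CYP2C19 with 10uM Luciferin-H EGE (at KM) in 50mM KPO4, compound preincubated 10 min at 37C, then NADPH regeneration for 60 min at 37C. Luciferin read by luminescence after detection reagent; normalized to 57uM ketoconazole as full inhibition.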

[10] = qHTS Assay for Lipid Storage Modulators (AID 1519; calls by dose curve); details: Drosophila S3 cells, BODIPY lipid droplet/cell ratio, laser cytometry, cells loaded with oleic acid; for activity change, negative = inhibition: at 57.5 µM (top of the series)
In short: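 Cells seeded at 5,000 per well were treated with compounds over a concentration series and loaded with oleic acid (400 uM, as added). Lipid droplet fluorescence (488 nm excitation, 500-530 nm channel) was read by laser-scanning cytometry and normalized to 20 uM Triacsin C.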

[11] = molecular target: Dual specificity protein kinase CLK4 (Homo sapiens) (UniProt Q9HAZ1); assay: qHTS Assay for Inhibitors of CDC-like Kinase 4 (ADP-FP Assay) (AID 1795); details: Transcreener ADP fluorescence polarization; series mostly up to 50 µM; further: nearly all actives have a fitted effect of over 60% in size; further: potency means the concentration at half of the fitted maximal effect
Dual specificity protein kinase CLK4 (Homo sapiens), sequence (Q9HAZ1 whole entry, looked up): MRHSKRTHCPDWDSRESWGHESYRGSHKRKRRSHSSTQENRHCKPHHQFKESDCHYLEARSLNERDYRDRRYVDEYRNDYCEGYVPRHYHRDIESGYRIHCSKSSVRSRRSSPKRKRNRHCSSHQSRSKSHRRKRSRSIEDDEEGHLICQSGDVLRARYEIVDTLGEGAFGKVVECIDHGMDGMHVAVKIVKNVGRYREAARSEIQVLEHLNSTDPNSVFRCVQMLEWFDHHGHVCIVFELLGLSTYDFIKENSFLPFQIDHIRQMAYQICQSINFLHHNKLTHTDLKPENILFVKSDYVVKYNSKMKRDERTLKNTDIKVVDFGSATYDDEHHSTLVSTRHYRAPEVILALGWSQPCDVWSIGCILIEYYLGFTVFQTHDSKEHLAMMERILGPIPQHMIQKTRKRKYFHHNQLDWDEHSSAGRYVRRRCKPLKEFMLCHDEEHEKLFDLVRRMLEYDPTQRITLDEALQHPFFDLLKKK
In short: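 Kinase activity was followed as ADP output, converted from fluorescence polarization with a calibration curve. Reactions ran one hour at low ATP (1 uM) with RS peptide substrate.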

[12] = Primary qHTS for small molecule stabilizers of the endoplasmic reticulum resident proteome: Secreted ER Calcium Modulated Protein (SERCaMP) assay (AID 1508630); details: SH-SY5Y GLuc-SERCaMP (Gaussia luciferase released on ER calcium loss) secretion, thapsigargin, luminescence; series mostly up to 38.4 µM; further: on the % scale 0 is the no-effect control and ±100 the full control effect
In short: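 GLuc-SERCaMP-expressing SH-SY5Y cells, pretreated 16 h with compound, are challenged with thapsigargin to empty ER calcium stores; after 4 h, coelenterazine is added directly to the medium and luminescence is imaged.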

[13] = molecular target: Cytochrome P450 1A2 (Homo sapiens) (UniProt P05177); assay: p450-cyp1a2 (AID 410; calls by dose curve; further: potency means the concentration at half of the fitted maximal effect); details: recombinant CYP1A2, luciferin-ME demethylation, luminescence; series mostly up to 57 µM
Cytochrome P450 1A2 (Homo sapiens), sequence (P05177 whole entry, looked up): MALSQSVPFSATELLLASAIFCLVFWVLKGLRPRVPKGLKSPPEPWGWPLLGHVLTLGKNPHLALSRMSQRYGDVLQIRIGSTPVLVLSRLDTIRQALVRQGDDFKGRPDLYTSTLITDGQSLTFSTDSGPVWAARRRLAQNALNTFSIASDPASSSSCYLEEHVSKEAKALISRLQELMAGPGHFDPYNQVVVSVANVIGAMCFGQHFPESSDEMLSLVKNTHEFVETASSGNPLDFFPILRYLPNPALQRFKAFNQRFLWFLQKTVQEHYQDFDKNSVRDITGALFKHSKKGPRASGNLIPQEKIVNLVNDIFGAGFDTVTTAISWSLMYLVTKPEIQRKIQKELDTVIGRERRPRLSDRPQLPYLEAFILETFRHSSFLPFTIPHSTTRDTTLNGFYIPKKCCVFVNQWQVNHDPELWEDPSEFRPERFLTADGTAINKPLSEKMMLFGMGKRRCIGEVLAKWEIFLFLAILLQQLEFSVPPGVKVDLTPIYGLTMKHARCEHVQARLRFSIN
In short: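 20nM CYP1A2 with 100uM Luciferin-ME (at Km) in 100mM KPO4; compound preincubated 10 min, NADPH regeneration added, 60 min at room temperature. Luciferin quantified by luminescence after detection reagent; normalized to 57 uM furafylline.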

[14] = molecular target: Mitogen-activated protein kinase 10 (Mus musculus) (UniProt Q61831); assay: JNK3 AlphaScreen Assay (AID 530; active means well fitted curve in either direction with a large enough effect, not every such curve was filed as active); details: JNK3 lysate, c-Jun phosphorylation; series mostly up to 57.1 µM
In short: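 Pre-activated (IL-1β/TNFα) JNK3 in HepG2 lysates phosphorylates biotin-GST-cJun(1-79), 10 uM ATP; anti-phospho-cJun(Ser73) AlphaScreen read at room temperature, pH 7.6 Tris buffer. Compounds pre-incubated 15 min as titrations.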

[15] = molecular target: 3',5'-cyclic-AMP phosphodiesterase 4B (Homo sapiens) (UniProt Q07343); assay: qHTS Assay for Inhibitors of PDE-IV (AID 607; active means well fitted activation curve with a large enough effect in the main read-out, with a control signal flat, not every such curve was filed as active; further: % of control where 0% means no effect); details: HEK293 ACTOne CNG channel cells, membrane potential fluorescence; series mostly up to 22.9 µM
3',5'-cyclic-AMP phosphodiesterase 4B (Homo sapiens), sequence (Q07343 whole entry, looked up): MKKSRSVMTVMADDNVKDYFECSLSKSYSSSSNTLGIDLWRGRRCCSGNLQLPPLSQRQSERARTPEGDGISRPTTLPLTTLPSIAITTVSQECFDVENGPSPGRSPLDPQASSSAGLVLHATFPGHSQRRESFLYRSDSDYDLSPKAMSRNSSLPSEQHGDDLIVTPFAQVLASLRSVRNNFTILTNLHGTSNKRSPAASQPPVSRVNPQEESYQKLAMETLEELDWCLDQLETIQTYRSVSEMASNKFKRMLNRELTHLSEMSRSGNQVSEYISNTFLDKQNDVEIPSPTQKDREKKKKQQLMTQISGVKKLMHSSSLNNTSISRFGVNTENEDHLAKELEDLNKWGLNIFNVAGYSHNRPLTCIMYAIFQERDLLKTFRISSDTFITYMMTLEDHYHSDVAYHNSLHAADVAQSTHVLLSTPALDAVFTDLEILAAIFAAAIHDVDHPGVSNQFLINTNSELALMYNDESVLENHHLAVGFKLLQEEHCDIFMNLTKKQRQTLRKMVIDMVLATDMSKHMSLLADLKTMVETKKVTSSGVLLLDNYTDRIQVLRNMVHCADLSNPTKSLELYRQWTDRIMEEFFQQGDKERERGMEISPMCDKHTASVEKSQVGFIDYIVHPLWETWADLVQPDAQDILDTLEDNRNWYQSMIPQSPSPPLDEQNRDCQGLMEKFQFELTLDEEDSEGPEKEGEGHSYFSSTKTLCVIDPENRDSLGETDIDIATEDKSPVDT
In short: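 HEK293 ACTOne cells with CNG channel (1000/well), endogenous PDE4; membrane potential dye, compounds up to 22.9 uM final. Fluorescence Ex 535/Em 590; RO 20-1724 (100 uM final) as reference.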

[16] = molecular target: Ubiquitin carboxyl-terminal hydrolase 1 (Homo sapiens) (UniProt O94782); assay: Inhibitors of USP1/UAF1: Pilot qHTS (AID 504865); details: purified USP1/UAF1, Ub-rhodamine cleavage fluorescence; series mostly up to 54.9 µM;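 further: rhodamine fluorescence freed from ubiquitin-rhodamine substrate followed over time; top concentration of the series differs between compounds; on the % scale 0 is the no-effect control and ±100 the full control effect; nearly all actives have a fitted effect of over 35% in size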
Ubiquitin carboxyl-terminal hydrolase 1 (Homo sapiens), sequence (O94782 whole entry, looked up): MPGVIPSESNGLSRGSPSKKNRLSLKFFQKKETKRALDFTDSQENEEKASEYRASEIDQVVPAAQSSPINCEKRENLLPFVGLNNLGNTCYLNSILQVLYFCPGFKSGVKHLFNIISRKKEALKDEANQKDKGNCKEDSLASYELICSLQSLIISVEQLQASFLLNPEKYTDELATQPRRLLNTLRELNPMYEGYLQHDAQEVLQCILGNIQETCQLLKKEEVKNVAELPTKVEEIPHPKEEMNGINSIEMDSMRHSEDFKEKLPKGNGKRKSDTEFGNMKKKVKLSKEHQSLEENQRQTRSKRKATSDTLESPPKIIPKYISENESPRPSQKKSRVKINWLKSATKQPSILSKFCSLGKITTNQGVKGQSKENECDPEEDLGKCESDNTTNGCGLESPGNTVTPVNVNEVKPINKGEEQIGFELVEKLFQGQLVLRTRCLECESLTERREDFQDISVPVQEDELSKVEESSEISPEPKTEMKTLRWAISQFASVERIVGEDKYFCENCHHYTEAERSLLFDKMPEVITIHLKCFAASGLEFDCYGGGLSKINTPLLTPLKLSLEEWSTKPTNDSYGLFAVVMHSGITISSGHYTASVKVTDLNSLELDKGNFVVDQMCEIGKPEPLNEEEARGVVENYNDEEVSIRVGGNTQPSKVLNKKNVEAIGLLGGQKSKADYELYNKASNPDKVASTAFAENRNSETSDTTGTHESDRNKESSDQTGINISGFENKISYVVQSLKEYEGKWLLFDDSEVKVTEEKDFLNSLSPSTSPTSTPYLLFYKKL
In short: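 Enzyme-free wells gave the negative control, while test wells held 1nM USP1/UAF1 preincubated with compound for 15 min at room temperature. Ub-Rho at 150nM final started the reaction, and fluorescence at 480/540 nm was recorded kinetically.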

[17] = qHTS Assay for Identification of Small Molecule Agonists for Hypoxia Response Element Signaling Pathway (AID 914; active means well fitted activation curve with a large enough effect in the signal ratio, with a control signal flat, not every such curve was filed as active; the % refers to the signal ratio; further: potency means the concentration at half of the fitted maximal effect); details: ME-180 (cervical carcinoma) HRE-bla reporter, beta-lactamase ratio, CoCl2, 17 h; activation: stronger effect = higher value
In short: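 qHTS titration; ME-180 HRE-bla cells; EC50 CoCl2 co-treatment, 17 h at 37 degrees Celsius; CCF4 dye, ex 405nm, em 460nm and 530nm; %Activity from ratio; AC50.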

[18] = measured here: cell count channel max response
[19] = measured here: lipid channel max response

For COc1ccc(CNc2cc(-c3ccccc3Cl)ncn2)c(OC)c1, the Potency [1] was > 11.4 µM (inactive), the activity change, negative = inhibition [2] was -3.31% (inactive) and the activity change, negative = inhibition [3] was -0.814% (inactive). The activity, negative = inhibition [4] was 7.16% (inactive), the Potency [5] was > 46 µM (inactive) and the Potency [6] was > 46 µM (inactive). For the same molecule, the Potency [7] was 6.31 µM (active), the Potency [8] was “inactive” and the Potency [9] was 2 µM (active). For the same molecule, the activity change, negative = inhibition [10] was 5.7% (inactive), the max response [10, 18] was 19.5% and the max response [10, 19] was 25%. For the same molecule, the Potency [11] was “inactive” and the Potency [12] was “inactive”.
In the case of CN(C)c1ccc(-c2nc(NCCN3CCOCC3)c3ccccc3n2)cc1, the activity change, negative = inhibition [2] is reported as 1.67% (inactive), the Potency [13] is reported as 7.94 µM (active) and the activity change, negative = inhibition [3] is reported as -21.3% (inactive). The Potency [6] was > 46 µM (inactive), the outcome [14] was “inactive” and the Potency [15] was “inactive”. The Potency [8] was “inactive”, the activity change, negative = inhibition [10] was 3.01% (inactive) and the max response [10, 18] was 9.82%. The max response [10, 19] was 10.9%, the Potency [11] was “inactive” and the Potency [16] was “inactive”. The Potency [12] was “inactive”.
In the case of COc1cccc(Cn2c(=O)cnc3cnc(Oc4ccccc4)nc32)c1, the Potency [1] is reported as > 11.4 µM (inactive), the activity change, negative = inhibition [2] is reported as -13.9% (inactive) and the activity change, negative = inhibition [3] is reported as -0.253% (inactive). For the same molecule, the activity, negative = inhibition [4] was -14.7% (inactive), the Potency [5] was > 9.22 µM (inactive) and the Potency [6] was > 46 µM (inactive). For the same molecule, the outcome [14] was “inactive”, the activity change, negative = inhibition [10] was -0.165% (inactive) and the max response [10, 18] was 3.98%. The max response [10, 19] was 3.52%, the Potency [11] was “inactive” and the Potency [16] was “inactive”. For the same molecule, the Potency [12] was “inactive”.
In the case of CN(C)c1ncc2nc(-c3cn(C)c4ccccc34)c(=O)n(C[C@H]3CCCO3)c2n1, the Potency [1] is reported as > 11.4 µM (inactive), the activity change, negative = inhibition [2] is reported as -23.8% (inactive) and the activity change, negative = inhibition [3] is reported as 3.82% (inactive). For the same molecule, the activity, negative = inhibition [4] was -10.1% (inactive), the Potency [5] was > 9.22 µM (inactive) and the Potency [6] was > 46 µM (inactive). For the same molecule, the outcome [14] was “inactive”, the activity change, negative = inhibition [10] was 6.78% (inactive) and the max response [10, 18] was 5.1%. The max response [10, 19] was 8.36%, the Potency [11] was “inactive” and the Potency [16] was “inactive”. The Potency [12] was “inactive”.
In the case of CS(=O)(=O)Nc1cccc(-c2ccc3ncnc(NC4CCNCC4)c3c2)c1, the Potency [1] is reported as > 11.4 µM (inactive), the activity change, negative = inhibition [2] is reported as 6.55% (inactive) and the activity change, negative = inhibition [3] is reported as 0.249% (inactive). The activity, negative = inhibition [4] was 4.8% (inactive), the Potency [5] was > 46 µM (inactive) and the Potency [6] was > 46 µM (inactive). The outcome [14] was “inactive”, the Potency [15] was “inactive” and the activity change, negative = inhibition [10] was 4.99% (inactive). The max response [10, 18] was 3.42%, the max response [10, 19] was 11% and the Potency [11] was 11.2 µM (active). For the same molecule, the Potency [16] was “inactive” and the Potency [12] was “inactive”.
In the case of Cc1noc(C)c1-c1ccc2ncnc(NCc3cccnc3)c2c1, the Potency [1] is reported as > 11.4 µM (inactive), the activity change, negative = inhibition [2] is reported as 26.4% (inactive) and the Potency [13] is reported as 0.316 µM (active). The Potency [5] was > 46 µM (inactive), the Potency [6] was > 46 µM (inactive) and the outcome [14] was “inactive”. For the same molecule, the Potency [15] was “inactive”, the Potency [7] was 2.51 µM (active) and the Potency [8] was “inactive”. The Potency [9] was 0.02 µM (active), the Potency [17] was 3.16 µM (active) and the activity change, negative = inhibition [10] was -3.3% (inactive). For the same molecule, the max response [10, 18] was 10.5%, the max response [10, 19] was 6% and the Potency [11] was 0.794 µM (active). The Potency [16] was “inactive” and the Potency [12] was “inactive”.

— PubChem BioAssay (NCATS)
